aSyn UTR act: Activators via SNCA 5'UTR binding, MLPCN; 300,000 compounds, 7.1% hits; AID 1814; alpha-synuclein 5'UTR reporter, activators screen; activity score, % (tested at 7.5 µM), hits read low; in the data active = activity score below about -60%
Of the large screens only hits and unclear results are named; the others gave an inactive call. Not all results are given here.

Cc1cccnc1CN1CCN(C(=O)CCc2nnc(CCc3ccccc3)o2)CC1	aSyn UTR act -72
CCOC(=O)CN1C(=O)S/C(=C/c2ccc3c(c2)n(C)c(=O)n3C)C1=O	aSyn UTR act -154.8
O=S(=O)(Nc1cccc(-c2ccc(N3CCCCCC3)nn2)c1)c1ccc(F)cc1	aSyn UTR act -146
COCC(C)NC(=O)c1noc2c1CCc1cc(OC)ccc1-2 (stereo not given)	aSyn UTR act -133
O=c1c(-c2ccc(Cl)cc2)c[nH]n1-c1ccccc1	aSyn UTR act -145.0
Cc1ccc(Oc2nn[nH]n2)cc1	aSyn UTR act -77.5
CC(=O)c1cccc(NC(=O)c2ccc(-c3ccccc3[N+](=O)[O-])o2)c1	aSyn UTR act -238.5
CC(=O)c1cccc(Nc2nc(-c3ccccc3)cs2)c1	aSyn UTR act -144.9
Cc1ccc(CN2C3CCCC2CC(NC(=O)c2ccc(C)cc2)C3)cc1 (stereo not given)	aSyn UTR act -163
COc1ccc(C(=O)Nc2nc(C)c(C)s2)cc1OC	aSyn UTR act -142
Nc1ccc2oc(CCc3ccccc3)nc2c1	aSyn UTR act -118
COc1ccc(-n2c(C)cc(C(=O)NC3CCCCC3)c2C)cc1	aSyn UTR act -156
CC1=C(CO)C(=O)OC([C@@H](C)C2CC[C@H]3C4C[C@H]5O[C@]56[C@@H](O)C=CC(=O)[C@]6(C)C4CC[C@]23C)C1 (stereo not given in full)	aSyn UTR act -91
COC(=O)C(Cc1ccc(OC(=O)c2ccccc2C)cc1)N1Cc2ccccc2C1=O (stereo not given)	aSyn UTR act -142
Cc1ccc(-c2noc(-c3cc4ccccc4oc3=O)n2)cc1	aSyn UTR act -80
CCc1ccc(NC(=O)c2cc(C(C)C)on2)cc1	aSyn UTR act -102.5
COc1cccc(-c2cc(=O)c3cc(NC(=O)c4ccc(Cl)cc4)ccc3[nH]2)c1	aSyn UTR act -68
Cc1ccc(Cn2nc(C)cc2C(=O)Nc2ccccc2Cl)cc1	aSyn UTR act -151.5
Fc1ccccc1Cn1nnc(-c2ccc3c(c2)OCO3)n1	aSyn UTR act -77
COc1ccc(Nc2nc(-c3cc4cccc(OC)c4oc3=O)cs2)cc1	aSyn UTR act -83
Cc1cnc(C(=O)Nc2ccc(N3CCN(C(=O)OC(C)(C)C)CC3)cc2)cn1	aSyn UTR act -88.5
COc1ccc(CCc2nnc(CCC(=O)NCc3cc(C(C)C)no3)o2)cc1	aSyn UTR act -99
COC(=O)c1ccc(N=NNc2ccccc2)cc1	aSyn UTR act -226
O=C(Nc1ccccc1)C1COc2ccccc2O1 (stereo not given)	aSyn UTR act -81.9
O=C(CCN1C(=O)/C(=C\C=C\c2ccccc2)SC1=S)Nc1ccc(C(=O)O)cc1	aSyn UTR act -68.5
COc1ccc(OC)c(N/C(C)=C/C(=O)c2ccccc2)c1	aSyn UTR act -113
O=C(O)c1ccc(N/N=C/c2cc3ccccc3nc2Cl)cc1	aSyn UTR act -143
C=C(CC)C(=O)c1ccc(OCC(=O)O)c(Cl)c1Cl	aSyn UTR act -67
COc1ccccc1/C=N/NC(=O)c1csc(C)c1C	aSyn UTR act -77.8
CC(C)(C)n1cnc2cc(NC(=O)c3ccc(Cl)cc3)ccc21	aSyn UTR act -138
COc1ccc(-c2nc(CS(=O)CC(=O)NCCCN3CCCC(C)C3)c(C)o2)cc1OC (stereo not given)	aSyn UTR act -101
CCCNC(=O)c1ccc(N2CCC3(CC2)CC(c2ccccc2)=NO3)c(NC(=O)c2ccccc2)c1	none
CN(C)C(=O)c1ccc(COc2ccccc2Br)o1	aSyn UTR act -166
Cc1ccnc(Nc2nc(-c3ccc(F)cc3)cs2)c1	aSyn UTR act -162
COc1ccc2c(Cn3cnc4cc([N+](=O)[O-])ccc4c3=O)cc(=O)oc2c1	none
CCN(CC)S(=O)(=O)c1ccc(Nc2nc3ccccc3n3nnnc23)cc1	aSyn UTR act -87
N/C(=N\OC(=O)/C=C/c1ccccc1Cl)c1cccnc1	aSyn UTR act -248.2
CCCCOc1ccc(C(=O)N2CCCC2)cc1	aSyn UTR act -63
O=c1oc2ccccc2c2oc3cc(O)c(O)cc3c12	aSyn UTR act -83.2
Cc1[nH]c2ccccc2c1N=Nc1ccccc1C(=O)O	aSyn UTR act -70
CC(=O)Nc1cccc(C(=O)OCC(=O)N2CCC(c3ccccc3)=N2)c1	aSyn UTR act -89
COc1cccc(C(=O)O/N=C(\N)c2ccc([N+](=O)[O-])cc2)c1OC	aSyn UTR act -208.0
N=c1oc2ccc(Cl)cc2cc1C(=O)Nc1ccc(F)cc1	aSyn UTR act -68
Cc1nc2ccccc2nc1N/N=C/c1ccc(O)cc1	aSyn UTR act -87.3
c1ccc2oc(CCc3nc4ccccc4o3)nc2c1	aSyn UTR act -99
Cn1ncc([N+](=O)[O-])c1C(=O)Nc1ccc(-c2nc3ccccc3o2)cc1	aSyn UTR act -129.5
Cc1ccc(-c2nc(NCC3CCCO3)sc2C)cc1 (stereo not given)	aSyn UTR act -93.7
Cc1ccc(C(=O)Nc2cccc(C(=O)O)c2)cc1	none
N#CC1=C(N)Oc2cc(N)ccc2C1c1cccc(Br)c1 (stereo not given)	none
O=C(Nc1ccccc1Cl)c1ccc(-c2ccccn2)s1	aSyn UTR act -120
c1cc(-c2cccs2)nc(-c2cccs2)c1	aSyn UTR act -103.9
O=C(Nc1ccc(F)cc1)c1nsc(Cl)c1Cl	aSyn UTR act -177.7
Cc1ccc(C(=O)Nc2ccccc2Cl)cc1	aSyn UTR act -128.7
CCOc1ccc(-c2cnc3ccccc3n2)cc1	none
